Screening data deposited in PubChem by several laboratories.
GC-A act: GC-A stimulated cGMP production enhancers – HEK293 GC-A cells, cGMP TR-FRET, EC30 ANP, primary screen | AID 1671463, 2021 | 0.14% of 370,000 active | Atrial natriuretic peptide receptor 1 (Homo sapiens), P16066 | activation, % at 10 µM | 0% at EC30 ANP, 100% saturating ANP; in the data active means activation above about 40%
ADAM17 inh: ADAM17 inhibitors, primary screen, biochemical, QFRET; recombinant ADAM17, EDANS/DABCYL FRET peptide cleavage; inhibition, % at 6.95 µM; Disintegrin and metalloproteinase domain-containing protein 17 (Homo sapiens), P78536; 0.83% of 370,000 active;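 active means inhibition above the mean of compounds lying between control limits plus 3 SD, set per campaign, cut at about 8.5% in these data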;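 further: 0% = DMSO-only wells as the low control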
GC-B act: human GC-B receptor activators, primary screen, HEK293 GC-B cells, cGMP TR-FRET, EC30 CNP; Atrial natriuretic peptide receptor 2 (Homo sapiens), P20594; 0% at EC30 CNP, 100% saturating CNP; activation, % at 10 µM; 0.11% of 370,000 active; AID 1920062, 2024;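 active means activation at 10 µM reaching about 35% in either raw or pattern-adjusted values, limit read from the data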
Target sequence (P20594 whole entry, looked up): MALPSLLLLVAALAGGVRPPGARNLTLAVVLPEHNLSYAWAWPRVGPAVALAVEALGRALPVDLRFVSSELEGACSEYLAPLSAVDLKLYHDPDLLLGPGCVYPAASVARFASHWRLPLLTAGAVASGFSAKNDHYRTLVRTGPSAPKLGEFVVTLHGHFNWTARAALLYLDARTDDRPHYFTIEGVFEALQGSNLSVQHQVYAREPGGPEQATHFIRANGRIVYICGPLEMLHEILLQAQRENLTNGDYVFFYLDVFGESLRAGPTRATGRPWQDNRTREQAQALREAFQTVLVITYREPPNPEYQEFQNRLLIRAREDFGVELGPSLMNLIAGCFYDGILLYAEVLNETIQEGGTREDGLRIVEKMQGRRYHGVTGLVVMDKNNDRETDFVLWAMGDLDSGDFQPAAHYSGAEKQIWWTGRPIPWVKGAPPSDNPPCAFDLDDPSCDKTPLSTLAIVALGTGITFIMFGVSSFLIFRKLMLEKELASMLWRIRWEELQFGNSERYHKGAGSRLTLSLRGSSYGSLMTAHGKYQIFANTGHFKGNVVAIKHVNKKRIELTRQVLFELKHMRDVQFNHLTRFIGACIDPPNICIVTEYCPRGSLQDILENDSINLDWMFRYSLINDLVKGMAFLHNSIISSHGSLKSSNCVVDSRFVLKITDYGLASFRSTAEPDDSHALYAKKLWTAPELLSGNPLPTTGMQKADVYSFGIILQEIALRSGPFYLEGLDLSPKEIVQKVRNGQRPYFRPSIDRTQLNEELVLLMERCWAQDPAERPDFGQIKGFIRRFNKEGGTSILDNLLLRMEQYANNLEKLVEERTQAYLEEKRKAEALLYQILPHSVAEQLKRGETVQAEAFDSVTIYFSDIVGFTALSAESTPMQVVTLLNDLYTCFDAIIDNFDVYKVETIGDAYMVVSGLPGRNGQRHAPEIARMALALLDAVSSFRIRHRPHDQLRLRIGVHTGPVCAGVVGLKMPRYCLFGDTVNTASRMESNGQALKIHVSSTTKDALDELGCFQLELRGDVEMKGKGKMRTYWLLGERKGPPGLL
KLK7 zymogen act: proKLK7 zymogen activators, primary screen, biochemical, fluorescence intensity | activation, % at 7 µM | 0.9% of 370,000 active | AID 652039, 2013 | purified proKLK7, EDANS-DABCYL substrate fluorescence; 100% is mature enzyme control, 0% vehicle | Kallikrein-7 (Homo sapiens), P49862;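 active means activation above the mean of all tested compounds plus 3 SD, computed per campaign excluding outliers beyond control limits, cut at about 13% in these data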
ADAM10 inh: human ADAM10 inhibitors, primary screen, biochemical, QFRET, HTS; 0.62% of 370,000 active; Disintegrin and metalloproteinase domain-containing protein 10 (Homo sapiens), O14672; AID 720582, 2013; inhibition, % at 7 µM; recombinant ADAM10, EDANS/DABCYL FRET peptide cleavage, 3 h;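 active means inhibition above a per-campaign cutoff equal to the mean of compounds falling between control-based bounds plus 3 SD, cut at about 20% in these data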;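 further: 0% = DMSO wells while the 100% control is not disclosed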
An asterisk follows results filed as active; i = inactive; nt = no result shown. This is a sample that favours compounds with a hit; in the whole collection about 2.2% have one here.

SMILES	GC-A act	ADAM17 inh	GC-B act	KLK7 zymogen act	ADAM10 inh
CC(C)C[C@H]1COc2cccc(F)c2S(=O)(=O)N1Cc1cn(CCC2OCCO2)nn1	3	-3	10	0	0
COCCCN1C(=O)[C@H](CC(=O)NCc2cccc3ccccc23)[C@]2(C(=O)OC)CCCCC=C12	1	1	-6	-1	1
S=C(Nc1ccc(Br)cc1)OCCN1CCCC12CCC(c1ccccc1)CC2 (configuration not stated)	3	5	-1	nt	2
O=Cc1cn(-c2ccccc2)nc1-c1ccccc1	3	-1	0	0	1
CCOC(=O)C1Nc2ccc(C(F)(F)F)cc2C2c3ccccc3CC12 (configuration not stated)	5	-2	4	21*	-1
Clc1ccc(OCCSc2ncccn2)cc1	55*	1	-7	0	-9
Cc1ccn2c(Nc3ccc4c(c3)OCO4)c(-c3ccc(O)cc3)nc2c1	47*	-56	16	-3	-135
OCCCN1CCC2(CCC(c3ccccc3)CC2)C1 (configuration not stated)	-3	6	-6	0	16
CC1(C)CC(=O)c2cc(OCC(=O)N3CCN(c4ccccc4F)CC3)ccc2O1	-2	-134	-1	10	-358
CCCCC(NC(=O)COc1cc2c(c3oc(=O)cc(C)c13)CCC(C)(C)O2)C(=O)O (configuration not stated)	-6	-386	1	10	i
Cn1c(=NC(=O)CCS(=O)(=O)c2ccccc2)sc2cc(F)ccc21	62*	-3	35	1	-7
Oc1ccc(-c2nc3cnccn3c2Nc2ccc3c(c2)OCCO3)cc1	41*	-1	29	0	-25
CCOC(=O)CN1CCC(c2cc(-c3ccc(Cl)cc3)n[nH]2)CC1	62*	-5	-5	4	4
CCCCCCCCN1CCS(=O)(=O)N(Cc2ccc(OC)cc2)C(C(=O)OC)C1 (configuration not stated)	-3	5	-7	0	9
O=C1CCCc2c1cc(-c1ccccc1)n2-c1ccc(O)cc1	75*	1	6	0	7
COc1ccc(/C=C2\Sc3ccc(C(=O)NC4CC4)cc3N(C)C2=O)cc1OC	30	0	39*	-1	-17
O=C(NNC(=O)C1CC1)c1ccc(F)cc1F	1	-6	-5	0	-14
CC(C)(C)OC(=O)[C@H](Cc1ccccc1)NC(=O)c1ncn2c1c(=O)[nH]c1ccc(Br)cc12	19	-4	39*	-1	-3
CCOC(=O)N1CCN(C(=O)C[C@H]2C(=O)N(CCCOC)C3=CCCC[C@@]32C(=O)OCC)CC1	3	-4	3	-1	-1
N#Cc1cccc(NC(=O)OCCN2C(=O)CCC23CCC(c2ccc(Cl)cc2)CC3)c1 (configuration not stated)	-20	0	-15	1	1
COc1ccc(NC(=O)N(C)C[C@H]2Oc3c(NC(=O)Nc4ccc(C(F)(F)F)cc4)cccc3C(=O)N([C@H](C)CO)C[C@@H]2C)cc1	3	9.9*	5	0	19
O=C1C=C(c2ccc3ccccc3c2)C[C@@H](c2ccc(Cl)cc2)C1	-1	-2	0	-2	5
COc1cc2c3nnc(-c4ccc(F)cc4)c-3cn(Cc3ccccc3)c2cc1OC	7	-220	-1	29*	i
c1ccc(C2=NC(c3ccccc3)N=C(c3ccccc3)N2)cc1	-7	0	-7	0	2
Cc1ccc(NS(=O)(=O)c2cc(NC(=O)c3ccc4c(c3)NC(=O)CS4)ccc2C)c(C)c1	-3	10*	11	-1	26*
SMILES	GC-A act	ADAM17 inh	GC-B act	KLK7 zymogen act	ADAM10 inh
COC(=O)c1nc2n(n1)C(c1cccc(Cl)c1)C1=C(CC(C)(C)CC1=O)N2 (configuration not stated)	-14	1	-15	19*	-7
N#Cc1c(N)n(Cc2ccccc2)c(=O)c2cc([N+](=O)[O-])ccc12	47*	-2	22	0	2
CCCCn1c(SCC(=O)NCc2ccco2)nc2ccc(N3CCOCC3)cc2c1=O	0	-62	-5	15*	-205
CCn1cnc2c1c(=O)n(Cc1ccc(C(=O)OC)cc1)c(=O)n2Cc1ccccc1	-13	3	35*	0	2
Cc1cccc(Oc2coc3cc(OC(=O)c4cccs4)ccc3c2=O)c1	2	-62	-1	41*	-180
COC(=O)[C@H](C(C)C)N1CCc2nnn(Cc3ccc(C)cc3)c2-c2cc(F)ccc2S1(=O)=O	2	3	-6	0	5
O=C(c1ccco1)N1CCN(C(=O)c2ccc(-c3ccc(Cl)cc3)o2)CC1	5	-1	3	0	-6
COC(=O)C1CN(Cc2ccc(OC)cc2)CCS(=O)(=O)N1Cc1cn(CCOC(C)=O)nn1 (configuration not stated)	0	-1	-3	0	-3
CCCCOCCCNC(=O)C[C@H]1C(=O)N(Cc2ccc(OC)cc2)C2=CCCC[C@@]21C(=O)OCC	2	2	1	0	4
O=C(OC12CCCN(C1)/C(=C/c1ccc(Cl)cc1)C2)c1ccc(F)cc1 (configuration not stated)	-2	3	-17	0	3
COc1ccc(C(=O)Nc2ccc(Cl)cc2C(=O)NCc2ccco2)cc1OC	33	-3	39*	1	-9
COc1ccc(C2c3[nH]c4ccccc4c3CCN2C(=O)c2cc3ncccn3n2)c(F)c1 (configuration not stated)	38	3	37*	1	7
COc1cc2c(cc1OC)CN(CC(=O)Nc1cccc(C)c1)CC2	-2	-9	0	2	-22
COc1ccc(S(=O)(=O)Nc2cccc(N(C)S(C)(=O)=O)c2)cc1Br	34	-3	37*	0	-2
CC(NC(=O)/C(C#N)=C/c1ccc(Cl)c([N+](=O)[O-])c1)c1ccccc1 (configuration not stated)	55*	-4	0	0	-1
COc1ccc(CNC(=S)Nc2cc(OC)ccc2OC)cc1	40*	2	3	0	10
S=C(c1ccc(-c2cc(Cl)ccc2Cl)o1)N1CCOCC1	18	-8	43*	1	-6
CN1C2=N[C@@H](c3ccccc3)CC(=O)N2/C(=C\c2ccccc2)[C@H]1c1ccccc1	-31	6	-35	nt	18
N#Cc1c2c(c(Nc3ccc(F)cc3)n3c1nc1ccccc13)CCCC2	44*	-6	12	1	-9
NC(=O)CC[C@H](NC(=O)[C@H](Cc1ccccc1)n1c(=O)[nH]c2ccccc2c1=O)C(=O)N1CCC[C@H]1C(=O)O	-3	-2	3	0	-17
